Test results published in PubChem BioAssay (NCI).
This is part of a sample that, as a whole, favours compounds with a hit. Of some 79,000 tested, about 15% had one in any assay. Unmarked numbers belong to inactive results. Calls of active or inactive are those of the source. Rule as the data show it: active = growth inhibition above about 70%; inactive = the rest.

What was measured:
[1] = NCI Yeast Anticancer Drug Screen. Data for the rad50 strain (AID 155);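 also: 0% = growth of vehicle-only cultures of the same strain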; details: S. cerevisiae rad50 strain growth inhibition; at 50.0 µM; hits give high values
Method in brief: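 Cells are treated with compound, grown, and their growth is then scored against vehicle-only cultures of the same repair-deficient yeast strain.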

[2] = NCI Yeast Anticancer Drug Screen. Data for the mec2-1 strain (AID 157); details: S. cerevisiae mec2-1 strain, at 50.0 µM, hits give high values
Method in brief: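 Mutant yeast (mec2-1) grown with compound; growth inhibition relative to vehicle control reported.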

[3] = NCI Yeast Anticancer Drug Screen. Data for the sgs1 mgt1 strain (AID 161);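 also: 0% = growth of cultures given vehicle only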; details: S. cerevisiae sgs1 mgt1 strain, at 50.0 µM, hits give high values
Method in brief: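 This yeast growth screen uses a strain with defined DNA-repair lesions; compound-treated growth is compared with vehicle-treated growth.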

[4] = NCI Yeast Anticancer Drug Screen. Data for the cln2 rad14 strain (AID 165);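 also: 0% = growth equal to vehicle treated cultures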; details: S. cerevisiae cln2 rad14 strain, at 50.0 µM, hits give high values
Method in brief: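 Readout is yeast growth inhibition versus vehicle-treated controls, using a strain with cln2 and rad14 alterations exposed to compound.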

[5] = NCI Yeast Anticancer Drug Screen. Data for the bub3 strain (AID 167); details: S. cerevisiae bub3 mutant strain, at 50.0 µM, hits give high values
Method in brief: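 Part of a panel of yeast mutants defective in DNA damage repair or cell cycle regulation. Each strain is grown with compound, and inhibition is calculated relative to solvent-treated cultures.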

[6] = NCI Yeast Anticancer Drug Screen. Data for the mlh1 rad18 strain (AID 175); details: S. cerevisiae mlh1 rad18 strain growth inhibition; at 50.0 µM; hits give high values
Method in brief: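 Genetically defined yeast (DNA repair-deficient) exposed to compounds; growth inhibition determined relative to vehicle.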

SMILES	growth inhibition [1]	growth inhibition [2]	growth inhibition [3]	growth inhibition [4]	growth inhibition [5]	growth inhibition [6]
CCOC1C(Br)Cn2c(=O)c3cc4ccccc4cc3c(=O)n2C1C (stereo not drawn)	61.2%	8.15%	21.6%	44.3%	33.6%	33.2%
FS(F)(F)(F)(F)c1cccc(NC(=S)SCc2ccc(Cl)cc2)c1	43.6%	24.8%	39.8%	32.4%	6.8%	30.1%
Cn1ncc2c(Nc3cc(Cl)ccc3Cl)ncnc21	-3.05%	-1.9%	4.35%	-52.8%	3.7%	-1.95%
O=C1CC2(CCCC2)C(=O)N1c1ccc(O)c(CN2CCCCC2)c1	7.6%	-4.3%	-19.6%	14.7%	6.35%	4.95%
CSc1c2c(c(C)c3c1[nH]c1ccccc13)C=NCC2	10.8%	13.8%	8.6%	-83.2%	14%	17.7%
O=C(O)c1cc2c([nH]1)-c1cccnc1C(=O)C2=O	-9.6%	-11.3%	-15.8%	-18.8%	-1.4%	14.1%
Cc1ccc(C(=O)N(C(C)C)C(C)C)cc1N=NN(C)C	-10%	-30.6%	-31.1%	12.2%	-20.6%	-23.7%
CC(C)CSC(SCC(C)C)C(O)C(O)C(O)CO (stereo not drawn)	-6.85%	3%	5.4%	-35.2%	10.2%	6%
CCOC(=O)C(=O)Cc1ccccc1[N+](=O)[O-]	26.1%	0.1%	7.75%	-3.95%	-3.8%	38%
CCN1CC(C(=O)NC(C)C(=O)O)Cc2ccccc21 (stereo not drawn)	7.2%	-1.25%	9.15%	-31%	1.45%	-8%
Cc1cc(N(CCC#N)CCC#N)ccc1/C=C(\NC(=O)/C=C/c1ccccc1)C(=O)N=[N+]=[N-]	-30.4%	-31.9%	-44.9%	-19.4%	-21.1%	-7.2%
CCCCCCCCCCCCCCOc1ccc2ccccc2c1	21.5%	6.7%	6.5%	-10.4%	-6.05%	-4%
CC(=O)c1nc(C#N)c(N)o1	1.9%	-3.55%	-17.7%	20.8%	-20.2%	-23.4%
CN(C)c1nc(N/N=C\C(O)C(O)C(O)C(O)CO)nc(N(C)C)n1 (stereo not drawn)	-1.55%	2.45%	-7.1%	1.15%	32.1%	9%
CC(C)(C)OC(=O)c1c2ccccc2cc2ccccc12	21.9%	12.4%	14%	14.2%	12.1%	10.3%
CCOC(=O)/C(=C\OC(=O)c1ccccc1)NC(=O)Cc1ccccc1	-1.9%	25.6%	22%	-98.8%	37.2%	23.4%
COc1cc(C2=C3C(=O)OCC3Cc3ccccc32)ccc1OCc1ccccc1 (stereo not drawn)	18.9%	-0.5%	7.5%	5.55%	11.1%	29.6%
CCCCCCCCCCCCCCOc1ccc(Sc2ccc([N+](=O)[O-])cc2)cc1	40.8%	-0.1%	46%	-5%	5.8%	26.8%
Cc1ccc(C(C)C)cc1NC(=O)/C=C/c1ccccc1	10.2%	36%	36.6%	-15.2%	23.9%	55%

SMILES	growth inhibition [1]	growth inhibition [2]	growth inhibition [3]	growth inhibition [4]	growth inhibition [5]	growth inhibition [6]
O=[N+]([O-])c1ccc(P(=O)(Nc2ccc(Cl)cc2)Nc2ccc(Cl)cc2)cc1	95.7% (active)	96.8% (active)	95.1% (active)	91.8% (active)	94.8% (active)	97.1% (active)
CCCCCCCCCCCCCC#N	5.85%	-3.55%	3.35%	5.25%	1.65%	25.8%
Cc1ccc(S(=O)(=O)n2oc(N)c(Cc3ccccc3)c2=O)cc1	-25.4%	-0.15%	7.8%	-23.5%	19.2%	-2.55%
O=C(O)c1ccc2c([N+](=O)[O-])cccc2n1	33.5%	19.2%	14.3%	-44%	1.15%	19.9%
COc1ccc(-c2nc(N)nc(-c3cc(C)ccc3O)c2Cl)cc1	12.7%	-0.45%	5.3%	17.4%	6.5%	12.6%
O=C1Cc2ccccc2CCc2ccccc21	13.2%	-13.3%	6.5%	22.8%	-13.8%	24%
CCCOC(=O)CNC(=O)OC(C)(C)C	17.6%	14.8%	1.15%	0.55%	-4.95%	-4.35%
Clc1ccc(N=C2CCCCC2)cc1	12.4%	-12.5%	-0.2%	8.45%	-18.2%	1.9%
COc1ccc(CCN=C2CCC(C(=O)NCCc3ccc(OC)c(OC)c3)N2)cc1OC (stereo not drawn)	-12.9%	-18.9%	2.6%	-1.3%	-20.5%	-4.25%
CC(=O)OCC1OC(n2c3c(cc(C#N)c2=S)CCCCCC3)C(OC(C)=O)C(OC(C)=O)C1OC(C)=O (stereo not drawn)	22.2%	4.45%	12.1%	-12.8%	-4%	33.4%
COC(=O)c1c(C(=O)OC)c(C(c2ccccc2)c2ccccc2)n(-c2ccccc2)c1Cl	-17.6%	-21.1%	0.6%	0.65%	-18.3%	1.2%
CC1(C)CS(=O)(=O)CC(C)(C)C(=N/N)/C1=N\N	20.1%	26.9%	-13.2%	5.8%	-6.95%	-18.2%
S=C1N=C(Cl)/C(=C\c2ccccc2)N1	-4.65%	-23.9%	3.45%	24.1%	11.5%	-14.4%
CCOC(=C\C=C\C1=[N+](C)c2ccccc2C1(C)C)/C=C/C=C1/N(C)c2ccccc2C1(C)C	17.6%	87.6% (active)	34.2%	82.5% (active)	81.8% (active)	27.6%
CC(CCl)NS(=O)(=O)c1ccccc1 (stereo not drawn)	2.1%	2.85%	-2.85%	0.85%	-7.5%	-8.05%
CCC(CC)C(O)CCCN(C)C (stereo not drawn)	33.6%	21.8%	31.2%	12.8%	1.65%	24.1%
O=C(O)/C=C/C(=O)Nc1cc2c(cc1Br)-c1ccccc1C2O (stereo not drawn)	-2.75%	12.5%	14.3%	14.1%	1.25%	34%
Cc1cc(C(=O)O)ccc1C(=O)O	-13.8%	-31.6%	-1.95%	-39.4%	-20.4%	-25.1%
CC1=CC(=O)CC(C)(C)C1(O)/C=C/C(C)=C/C(=O)O (stereo not drawn)	-11.6%	-28.5%	-56%	-37%	-41.7%	5.1%
